{"source": "PubChem BioAssay AID720712", "about": "(NMMLSC, 2013)", "target": "Cell division control protein 42 homolog (Homo sapiens) (UniProt P60953)", "sequence (P60953 whole entry, looked up)": "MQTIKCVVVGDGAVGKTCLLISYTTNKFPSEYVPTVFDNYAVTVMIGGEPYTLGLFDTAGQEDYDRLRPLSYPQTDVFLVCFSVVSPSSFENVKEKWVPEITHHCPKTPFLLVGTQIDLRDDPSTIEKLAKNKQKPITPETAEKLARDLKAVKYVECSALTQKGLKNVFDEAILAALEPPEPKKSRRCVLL", "experiment": "blockade of fluorescent GTP loading onto wildtype Cdc42 – biochemical, compound preincubation comparison, flow cytometry beads, Bodipy-FL-GTP, mechanism study for Ras-family GTPase inhibitor project, late-stage follow-up (AID 720712)", "settings": "GST-Cdc42 beads, Bodipy-FL-GTP binding, EDTA, protocol A; series mostly up to 100 µM", "note": "Active and inactive are the calls of the source.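 How the source made its calls: active means EC50 at most 10 µM with response changing by at least 30 points across doses, from an acceptable curve fit; inactive means the rest.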"}
{"compound": "CC1(C)Cc2c(sc(NC(=S)NC(=O)c3cccc(N=[N+]=[N-])c3)c2C(=O)O)CO1", "values": [{"measurement": "outcome", "result": "inactive"}]}
{"compound": "CC1(C)Cc2c(sc(NC(=S)NC(=O)c3ccc(N=[N+]=[N-])cc3)c2C(=O)O)CO1", "values": [{"measurement": "outcome", "result": "inactive"}]}
